According to PubChem BioAssay AID2252 (Southern Research Specialized Biocontainment Screening …, 2010):
Among all 2,300 compounds or so, about 1,500 (65%) were called active. No rule for the calls is given here. So high a share suggests a set chosen from earlier hits. Not all results are given here.

Experiment: PubChem AID 2252
Conditions: THP-1 viability, CellTiter-Glo luminescence, 72 h; min viability: minimum viability across concentrations, concentration not given here; series mostly up to 50 µM

| Structure (SMILES) | outcome |
| --- | --- |
| COCCn1nnnc1C(c1cccc(OC)c1OC)N1CCN(C2CCCCC2)CC1 (stereo not given) | inactive |
| O=C(O)C1CCCCC1C(=O)NCCc1ccncc1 (stereo not given) | inactive |
| O=C(Nc1nccs1)c1ccc(Cl)cc1[N+](=O)[O-] | inactive |
| Cc1ccc2c(c1)C1CN(C)CCC1N2C(=O)COc1ccccc1F (stereo not given) | inactive |
| CCc1nc(C)ccc1OCC(=O)NCCCN(C)C | inactive |
| CN1C(=O)NC(c2cccc(O)c2)C(C(=O)c2cccs2)C1(O)C(F)(F)F (stereo not given) | inactive |
| Cc1cccc(N2C(=O)CS/C2=N\NC(=O)c2ccc(Br)cc2)c1C | inactive |
| N#Cc1nc(Cc2cccc3ccccc23)oc1NCCCN1CCOCC1 | inactive |
| Cc1ccc(/C=N/NC(=O)Cc2cccn2C)cc1 | inactive |
| O=C(Cc1ccccc1)NCC(=O)Nc1cccc(Cl)c1 | inactive |
| CC(=O)c1ccc(NC(=O)CN2CCCCCC2)cc1 | inactive |
| CSC(=Nc1ccc(Cl)cc1)N[n+]1ccccc1 | inactive |
| CC(=O)Nc1ccc(S(=O)(=O)Nc2nc3ccccc3nc2Nc2cccc(S(N)(=O)=O)c2)cc1 | inactive |
| COCCNC(=O)c1cccc(OC2CCN(Cc3ccccc3C)CC2)c1 | inactive |
| Cc1ccc(C(=O)N/N=C\c2sccc2C)cn1 | inactive |
| CN(C)CCCOC(=O)c1sc2ccccc2c1Cl | inactive |
| COc1c2ccccc2nc2ccccc12 | inactive |
| CCn1cc(C(=O)O)c(=O)c2cc(F)c(N3CCN(C(=S)NC(=O)c4ccc(Br)cc4)CC3)cc21 | inactive |
| O=C(NCc1ccccc1)N[C@@H](Cc1c[nH]c2ccccc12)C(=O)O | inactive |
| CCn1cc(C(=O)NCCO)c(=O)c2cc(F)c(N3CCN(C)CC3)cc21 | inactive |
| CCn1nnnc1NCc1cccc(Cl)c1 | inactive |
| O=C(O)c1cn(-c2ccc(F)cc2)c2cc(Cl)c(F)cc2c1=O | inactive |

| Structure (SMILES) | outcome |
| --- | --- |
| COc1cccc(NC(=O)CSc2nncn2-c2ccccn2)c1 | inactive |
| O=C(NC1CC1)C1CCN(C2CCN(C(=O)Cc3ccc(F)cc3)CC2)CC1 | inactive |
| O=C(NC(CO)C(O)c1ccc([N+](=O)[O-])cc1)C(Cl)Cl (stereo not given) | inactive |
| CN1CCCN(S(=O)(=O)c2ccc3ccccc3c2)CC1 | inactive |
| NS(=O)(=O)OCCCc1ccc(C(F)(F)F)cc1 | inactive |
| N#CCC(=O)N/N=C/c1ccccc1Cl | inactive |
| COc1ccc(-c2nc3ccc(C(=O)NCC(OC)OC)cc3nc2-c2ccc(OC)cc2)cc1 | inactive |
| Cc1cc(C)c(S(=O)(=O)Nc2ccccc2C(=O)OCC(=O)NCc2ccccc2)c(C)c1 | inactive |
| CCOC(=O)c1cccc(NC(=O)c2cccs2)c1 | inactive |
| Cc1ccc(NC(=O)c2cc(NC(=O)CCCC(=O)O)ccc2Cl)cc1Cl | inactive |
| O=C(CCCOc1ccc(Cl)cc1Cl)NNC(=O)C1CCC1 | inactive |
| CCCCN1/C(=C/c2cccc[n+]2C)Sc2cc(NC(C)=O)ccc21 | inactive |
| CC(C)CC(=O)N1CCN(C(=O)CCC2CCCC2)CC1 | inactive |
| O=C(NCc1cccnc1)C1c2ccccc2C(=O)N1Cc1ccccc1 (stereo not given) | inactive |
| O=Cc1ccc(O)cc1O | inactive |
| CCC(C)NC(=O)c1cn(CC)c2cc(N3CCN(C)CC3)c(F)cc2c1=O (stereo not given) | inactive |
| Cc1ccn2cc(-c3ccc4c(c3)NC(=O)CO4)nc2c1 | inactive |
| O=C(CN(C(=O)CNS(=O)(=O)c1ccccc1)C1CCCC1)NCc1ccco1 | inactive |
| O=c1[nH]cc(N=Cc2cc([N+](=O)[O-])ccc2O)c(=O)[nH]1 | inactive |
| CC(Sc1nc2ccccc2o1)C(=O)O (stereo not given) | inactive |
| Cc1cc(C)cc(CSc2nnc(C)c(=O)[nH]2)c1 | inactive |
| CCCCN(C)C(=O)c1ccc(S(=O)(=O)N2CCOCC2)cc1 | inactive |

| Structure (SMILES) | outcome |
| --- | --- |
| COc1ccc(-c2nnn(-c3ccc(Cl)cc3Cl)c2N)cc1 | inactive |
| Cc1cc(C)c2c(N)c(C(=O)c3ccc(Cl)c(Cl)c3)sc2n1 | inactive |
| Cn1c(-c2ccc(CN3CCCCC3)o2)nc2ccccc21 | inactive |
| O=C(NCC1CCCO1)c1cc2ccccc2oc1=O (stereo not given) | inactive |
| CN(C)C(=O)CSc1nnc(Cc2ccc([N+](=O)[O-])cc2)o1 | inactive |
| CSc1nc2ccc(Cl)cc2[nH]1 | inactive |
| Cn1cc(S(=O)(=O)NCC2CCCO2)c(=O)n(C)c1=O (stereo not given) | inactive |
| CN1C2=CC=CC=CC2=[N+](C)C12C=CC(=[N+]([O-])[O-])C=C2[N+](=O)[O-] (stereo not given) | inactive |
| Cc1cc(N2CCCCC2)c(F)cc1[N+](=O)[O-] | inactive |
| O=C(N/N=C/c1ccc(-c2ccc(Br)cc2)o1)c1ccc2c(c1)OCO2 | inactive |
| Cc1ccc(-n2ncc3c(=O)[nH]cnc32)c(C)c1 | inactive |
| CC(=O)N1CSCC1C(=O)N1CCN(c2ccc(N3CCOCC3)nn2)CC1 (stereo not given) | inactive |
| CCCCNC(=O)NS(=O)(=O)c1ccc(C(=O)OC)o1 | inactive |
| O=C(c1cccs1)N1CCC(N2CCN(c3ccccc3)CC2)CC1 | inactive |
| N#Cc1c(/N=C/c2cccs2)sc2c1CCCCC2 | inactive |
| Cc1ccc(NC(=O)CCNC(=O)c2ccccc2)cc1F | inactive |
| Cc1c(/C=N/NC(=O)c2sc3ccccc3c2Cl)cnn1C | inactive |
| Cc1cc(C)cc(N(C(=O)CNC(=O)c2cccs2)C(C(=O)NC2CCCC2)c2cccnc2)c1 (stereo not given) | inactive |
| CC(C)OC(=O)Cn1c(=O)sc2ccccc21 | inactive |
| CC(=O)Nc1cccc(NS(=O)(=O)Cc2ccc(Cl)cc2)c1 | inactive |
| COc1ccc(C(=O)NNS(=O)(=O)c2ccccc2)cc1OC | inactive |
| O=C(NCc1ccccc1)c1ccc(CNc2c(N3CCCC3)c(=O)c2=O)cc1 | inactive |

| Structure (SMILES) | outcome |
| --- | --- |
| C[C@H]1COc2c(N3CCN(C)CC3)c(F)cc3c(=O)c(C(=O)O)cn1c23 | inactive |
| CCCCc1cc(=O)oc2cc(C)cc(OCC(=O)NCC3CCC(C(=O)O)CC3)c12 (stereo not given) | inactive |
| Cc1ccc(CNC(=O)CCC(=O)Nc2nnc(C)s2)cc1 | inactive |
| CCOc1cc(S(=O)(=O)N2CCN(CC)CC2)ccc1Cl | inactive |
| O=C(NCc1ccc2c(c1)OCO2)c1ccc2c(c1)C(=O)N(Cc1cccnc1)C2=O | inactive |
| CCOC(=O)C1CCN(C(=O)CCc2nc3ccccc3[nH]2)CC1 | inactive |
| NS(=O)(=O)c1ccc(CCNS(=O)(=O)c2cccc(C(=O)O)c2)cc1 | inactive |
| O=C(NC(=O)c1ccccc1)OCC1CCCN2CCCCC12 (stereo not given) | inactive |
| N=c1ccccn1CC(O)COc1ccccc1 (stereo not given) | inactive |
| COc1cc(/C=C2/C(=O)NN(c3ccc(C)c(Cl)c3)C2=O)cc([N+](=O)[O-])c1O | inactive |
| O=C(O)c1ccc(S(=O)(=O)NC2CC2)cc1 | inactive |
| C#CCOCCOCCOCCNc1nc(N2CCN(C(=O)[C@H](Cc3ccc(O)cc3)n3cc([C@@H](N)C(C)CC)nn3)CC2)nc(N2CCN(C(=O)[C@H](Cc3cc4ccccc4[nH]3)n3cc([C@@H](N)Cc4ccc(O)cc4)nn3)CC2)n1 (stereo not given in full) | inactive |
| NC1=NC(c2cccc(O)c2)n2c(nc3ccccc32)N1 (stereo not given) | inactive |
| COc1ccc(CCC(=O)NCc2cn3ccccc3n2)cc1 | inactive |
| O=C(NC(O)C(=O)c1ccccc1)c1ccc(F)cc1 (stereo not given) | inactive |
| Cc1ccc(N2CC(C(=O)OCc3ccccc3F)CC2=O)cc1 (stereo not given) | inactive |
| CCn1cc(C(=O)O)c(=O)c2cc(F)c(N3CCN(C(=S)NC(=O)c4ccccc4C)CC3)cc21 | inactive |
| COCCN1CC(=O)N2C(c3cccc(OC)c3)c3[nH]c4ccccc4c3C[C@H]2C1=O (stereo not given in full) | inactive |
| O=C(NC1CCCC1)c1ccc(Br)s1 | inactive |
| Cc1cccc(NCN2C(=O)c3ccccc3C2=O)c1 | inactive |
| Cc1cnc(NC(=O)CN2C(=O)C3CC=CCC3C2=O)s1 (stereo not given) | inactive |
| CC(C)c1ccc(C2C(C#N)=C(N)Oc3c2oc(CO)cc3=O)cc1 (stereo not given) | inactive |

| Structure (SMILES) | outcome |
| --- | --- |
| NC(=O)c1ccc(N=C2C(=O)Nc3ccc([N+](=O)[O-])cc32)cc1 | inactive |
| CC(/C=C\c1cccnc1)=C/C(=O)O | inactive |
| NCCCCCc1nnc(SCc2ccc(Cl)cc2Cl)o1 | inactive |
| COc1cc2c(cc1OC)CN(C(=O)CCCN1C(=O)c3ccccc3C1=O)CC2 | inactive |
| CCOC(=O)C1=C(C(C)=O)C(c2cccnc2)C(C#N)=C(N)O1 (stereo not given) | inactive |
| O=C(CSc1nc2c(c(=O)n1-c1ccc(F)cc1)SCC2)NCc1ccco1 | inactive |
| CC(C)n1cnnc1SCC(=O)Nc1ccc(Br)cc1F | inactive |
| Cc1nn(C)c(C)c1NC(=O)c1ccc(S(=O)(=O)N(C)C)cc1 | inactive |
| COc1ccc(C2C3=C(CC(C)(C)CC3=O)Nc3cc4c(cc32)OCO4)cc1 (stereo not given) | inactive |
| O=c1ccnc(Sc2ncccc2[N+](=O)[O-])[nH]1 | inactive |
| CC[C@H]1OC(=O)[C@H](C)[C@@H](O[C@H]2C[C@@](C)(OC)[C@@H](O)[C@H](C)O2)[C@H](C)[C@@H](O[C@@H]2O[C@H](C)C[C@H](N(C)C)[C@H]2O)[C@](C)(O)C[C@@H](C)CN(C)[C@H](C)[C@@H](O)[C@]1(C)O | inactive |
| COc1cc(NS(=O)(=O)c2ccc(NC(=S)Nc3ccccc3)cc2)nc(OC)n1 | inactive |
| O=C1CC(=O)CC(c2ccco2)C1 | inactive |
| CCn1c(CNC(=O)c2ccc(OC)cc2)nnc1SC | inactive |
| CC(=O)c1ccc(OC(=O)c2cc3ccccc3oc2=O)cc1 | inactive |
| COc1ccc(NC(=O)c2ccc3nc[nH]c3c2)cc1 | inactive |
| COC(=O)c1cn(C(=O)c2ccco2)c2ccccc12 | inactive |
| CCN1CCN(Cc2ccc(NC(=O)c3ccc(C)c(NC(=O)C(=O)c4c[nH]c5ccccc45)c3)cc2C(F)(F)F)CC1 | inactive |
| Cn1nnnc1SCC(=O)Nc1ccccc1-c1ccccc1 | inactive |
| CCn1c(SCC(=O)Nc2oc(-c3ccccc3)c(-c3ccccc3)c2C#N)nnc1-c1ccco1 | inactive |
| Cc1ncc(CC(=O)n2cc(C(=O)c3cc(F)ccc3O)cn2)s1 | inactive |
| COc1ccc(C(CC(=O)O)NC(=O)C2CCCCC2)cc1 (stereo not given) | inactive |
